Screening data: PubChem, several laboratories
Shown are actives, neighbours in structure and some others; about 3.7% of the full set was active somewhere.
CHT inh – inhibits the human high affinity choline transporter; CHT-expressing cells, membrane potential dye, choline response; stronger effect = lower value; actives 0.86% (n = 310,000); AID 488975; B-score at 10 µM;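 active means B-score over 3 SD under the library average, and starting fluorescence ratio not unusually high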;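 further: choline stimulus applied at its EC90 after an EC20 pre-addition; B-score computed on integrated fluorescence ratio after choline addition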
TMEM16A inh – mouse TMEM16A channel inhibition, primary screen; Q8BHY3; HEK293 TMEM16A/YFP iodide influx fluorescence, ionomycin; normalized B-score (activity score, 25-100; higher = stronger inhibition) at 10 µM; actives 1.2% (n = 310,000); AID 588511;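 active means ratio plate-corrected score three or more library SD toward inhibition, starting fluorescence score within five deviations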;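 further: score derived from kinetic fluorescence span divided by baseline fluorescence per well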
CHT allo act – allosteric activators of human choline transporter CHT | B-score at 10 µM | AID 488977 | CHT-expressing cells, membrane potential dye, choline EC20; stronger effect = higher value; LV-AA mutant CHT in HEK293 cells | actives 0.49% (n = 310,000) | Q9GZV3;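 active means initial fluorescence not abnormally high and integrated response B-score, plate-corrected, over 3 SD above library mean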
Kir21 inh – inhibitors of mouse Kir2.1 inward-rectifier potassium channel; P35561; HEK293-Kir2.1, FluxOR thallium flux fluorescence; stronger effect = lower value; B-score at 10 µM; actives 0.85% (n = 310,000);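 active means fluorescence ratio B-score at or below minus 3 SD of library scores, with starting-brightness B-score within 2 SD, cut at about -4.2 in these data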;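 further: channel flux triggered by added potassium and thallium sulfate stimulus; B-score of peak minus minimum fluorescence over baseline after thallium stimulus; more negative B-score means stronger Kir2.1 block with less thallium influx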
Target sequence (P35561 whole entry, looked up): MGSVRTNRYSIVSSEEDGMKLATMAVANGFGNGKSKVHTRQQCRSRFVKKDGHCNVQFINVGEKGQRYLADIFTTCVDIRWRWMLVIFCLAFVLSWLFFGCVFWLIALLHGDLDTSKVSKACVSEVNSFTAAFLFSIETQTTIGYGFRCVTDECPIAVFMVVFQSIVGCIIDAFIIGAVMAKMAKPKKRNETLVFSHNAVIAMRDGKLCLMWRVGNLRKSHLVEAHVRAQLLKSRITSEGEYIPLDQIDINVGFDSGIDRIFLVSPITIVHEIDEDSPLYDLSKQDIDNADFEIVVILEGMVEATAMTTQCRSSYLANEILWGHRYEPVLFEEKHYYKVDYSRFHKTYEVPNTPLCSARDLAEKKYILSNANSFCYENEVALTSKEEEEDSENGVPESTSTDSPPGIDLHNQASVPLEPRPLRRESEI
GPR7 antag – blocks human GPR7 receptor signaling | P48145 | GPR7-expressing cells, fluorescence antagonist assay | inhibition, % at 4.4 µM | actives 1.1% (n = 290,000); in the data active means inhibition above about 16%, passing the limit was not always enough;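 further: cells stimulated with the agonist NPW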
TMEM16A act – activates or potentiates the mouse TMEM16A chloride channel; Q8BHY3; HEK293 TMEM16A/YFP-H148Q/I152L, iodide quench fluorescence; stronger effect = lower value; B-score at 10 µM; actives 0.3% (n = 340,000); AID 623877;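 active means fluorescence-ratio B-score plate-corrected deviation score at least 3 library SD below zero, with starting fluorescence score within 5 deviations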;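 further: channel opened by trigger with iodide after compound preincubation; score built on the fluorescence ratio of max minus min over baseline; more negative score means more quench and so TMEM16A activation or potentiation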
Numbers stand for hits; 0 = inactive; - = no result shown.

SMILES	CHT inh	TMEM16A inh	CHT allo act	Kir21 inh	GPR7 antag	TMEM16A act
O=[N+]([O-])c1ccc(-c2cnc(SCc3ccccc3Cl)[nH]2)cc1	0	100	0	0	0	0
COc1cc(C(=O)OC(C)CN2CCCCC2)cc(OC)c1OC (stereo not drawn)	0	0	0	0	0	0
Cc1onc(-c2ccccc2)c1C(=O)NCCSCc1ccco1	-	-	-	-	-	0
CCc1nc(C)cn1S(=O)(=O)c1cc(C)c(OC)c(C)c1C	0	0	0	-5.6	0	0
CCOC(=O)N1CCC(N2CCCC(CO)(Cc3cccc(OC)c3)C2)CC1 (stereo not drawn)	0	0	0	0	0	0
Cc1onc(NC(=O)c2ccc(Cl)cc2Cl)c1Br	0	0	0	0	0	0
CCC(C)NCCC(=O)Nc1ccc(Cl)c(S(=O)(=O)Nc2ccc(Cl)cc2)c1 (stereo not drawn)	0	0	0	0	33	0
CCOc1ccccc1OCCOc1ccccc1OC(C)C	0	0	0	-4.9	0	0
COc1cc(C)c(S(=O)(=O)NOCc2ccccc2)c(C)c1C	0	0	0	-7.1	0	0
Cn1nc(C(F)(F)F)c(-c2ccc(Br)cc2)c1NC(=O)Nc1ccc(F)cc1F	0	0	0	0	0	0
CC(C)c1ccc(CN2CCC(Oc3ccc(C(=O)N4CCCC4)cc3)CC2)cc1	0	0	0	0	0	0
Cc1cccc(Sc2c(C=O)c3ccccc3n2C)c1	0	25	0	0	0	0
Cc1ccc(C(C)C)c(OCC(=O)NCC(c2cccs2)N2CCOCC2)c1 (stereo not drawn)	0	100	0	-6.2	-	0
CC(C)c1cccc(C(C)C)c1OCCCCCN1CCOCC1	0	0	0	-5.1	-	0
Cc1ccc(S(=O)(=O)N2[C@@H](c3cccc(Cl)c3)C(C(=O)O)=CC[C@H]2c2ccc3c(c2)OCO3)cc1	0	0	0	-	-	0
O=c1[nH]c(=O)n(C2CCCO2)cc1F (stereo not drawn)	0	0	0	0	0	0
CC1(NC(=O)c2cccc(S(=O)(=O)N3CCN(c4ccc(F)cc4)CC3)c2)CCS(=O)(=O)C1 (stereo not drawn)	0	0	0	0	-	0
O=S(=O)(Nc1ncnc2sc3c(c12)CCC3)c1ccc2ccccc2c1	0	100	0	-	0	0
CCCC1OC(c2ccco2)OCC1CC (stereo not drawn)	-	-	-	-	-	0
CC1COC(=O)C(NNc2ccc(Cl)c(Cl)c2)=N1 (stereo not drawn)	0	0	0	0	19	0
Cc1nc(C)c(C(=O)Nc2ccc(Oc3ccccc3)cc2)o1	0	0	0	0	0	0
COc1cccc(N=Nc2c(=O)[nH]n3c(=O)cc(C)[nH]c23)c1	0	0	0	0	0	-21
N#Cc1ccc(-c2csc(NC3=NCCCCC3)n2)cc1	-	-	-	0	0	0
COc1ccc2ncc(S(=O)(=O)c3ccccc3)c(N3CCN(c4ccccc4)CC3)c2c1	0	0	0	0	0	0
OC(CNCc1cccc(Br)c1)c1ccccc1 (stereo not drawn)	0	0	0	-4.3	0	0
SMILES	CHT inh	TMEM16A inh	CHT allo act	Kir21 inh	GPR7 antag	TMEM16A act
CC(C)CN(CC(C)C)S(=O)(=O)N1CCC(C(=O)NCc2ccco2)CC1	0	0	0	0	0	0
COc1ccccc1OCCCCOc1ccccc1C(C)=O	0	25	0	0	0	0
O=C(CN1CCOCC1)Nc1ccccc1Sc1ccccc1	0	0	0	-6.3	0	0
COc1cc(CNCc2ccccn2)ccc1OCc1cccc(Cl)c1	0	0	0	-7.61	0	0
COc1cccc(CNC(=O)CSCc2cnn(-c3ccccc3)c2-n2cccc2)c1	0	0	0	-5.8	0	0
O=C(NCc1cccnc1)/C(=C/c1ccc(-c2cccc(C(F)(F)F)c2)o1)NC(=O)c1ccccc1	0	0	0	0	0	0
Cn1cccc1/C=C(\C#N)c1ccccc1	0	0	0	0	0	0
O=C(NCc1cccnc1)/C(=C/c1ccc(-c2ccc(Cl)cc2)o1)S(=O)(=O)c1ccccc1	0	0	0	0	27	0
CCCCC(=O)OCC(=O)N1N=C(c2c[nH]c3ccccc23)C(O)C1c1ccc(OC)cc1 (stereo not drawn)	0	25	0	0	0	0
O=C(CSc1nc2nn(-c3ccccc3)c(=O)c-2c2n1CCCCC2)c1ccc(O)c(O)c1	-	-	-	-	-	0
CC(C(=O)Nc1ccccc1Cl)N(c1ccccc1)S(C)(=O)=O (stereo not drawn)	0	0	0	0	0	0
CSc1cccc(NC(=O)c2ccc(CN3CCc4ccccc4C3)cc2)c1	0	100	0	0	0	0
CC(=O)Nc1ccc(NC(=O)C(C)Oc2ccccc2C(=O)NCc2ccccc2)cc1 (stereo not drawn)	-	-	-	-	-	0
C[C@H]1CN=C(Nc2ccccc2)N1CC1CCCCCC1	0	0	0	0	0	-6.7
CCC(C)(C(=O)NC1CCCC1)N(Cc1ccco1)C(=O)c1ccccn1 (stereo not drawn)	0	0	0	0	0	0
CC(C)(C)OC(=O)NCCc1nnc(SCc2ccccc2Cl)o1	0	0	0	-5.5	0	0
CC(C)(C)n1nnnc1C(c1ccccn1)N(Cc1ccccc1)Cc1ccc(Cl)cc1 (stereo not drawn)	0	0	0	0	0	-5.1
O=C(c1ccc(N2CCOCC2)cc1[N+](=O)[O-])N1CCOCC1	0	0	0	0	0	0
Cc1ccc(S(=O)(=O)Nc2cc(C)c(O)cc2C)cc1	0	0	0	-4.93	0	0
Cc1c(S(=O)(=O)Nc2ccc(Oc3ccccc3)cc2)c(=O)n(C)c(=O)n1C	0	0	0	0	0	0
CC(NC(=O)Nc1nnc(C(F)(F)F)s1)(C(F)(F)F)C(F)(F)F	0	100	0	0	0	0
Cc1ccc(NC(=O)N2CCCN(Cc3ccc(F)cc3)C2)cc1C	0	0	0	-5.4	0	0
O=C(COC(=O)/C=C/c1cccc(Cl)c1Cl)Nc1ccc2[nH]c(=O)[nH]c2c1	-	-	-	-	-	0
OC1(c2cccc(C(F)(F)F)c2)CCN(c2ccc(-c3ccccc3)nn2)CC1	0	0	0	-	0	0
COc1ccc(C[C@H]2CN3C(=NC[C@@H]3Cc3ccccc3)N2C[C@H](C)NC(=O)CCC2CCCCC2)cc1	-	-	-	-7.3	-	-
CCc1nn(CC(=O)NCCCN2CCc3ccccc3C2)c(=O)c2cc3sccc3n12	0	100	0	0	0	0
CSc1ccccc1NC(=O)CSCc1ccc(C)cc1	0	0	0	-5.1	0	-20
